A selection: hits, their analogues and other compounds. The true share with any hit is near 1.1%.
SRC3 inh = SRC3 coactivator transcriptional activity inhibitors, primary screen, cell-based, luminescence | Nuclear receptor coactivator 3 (Homo sapiens), Q9Y6Q9 | HEK293 GAL4-SRC3 luciferase reporter | inhibition, % at 3.6 µM | 0.17% of 360,000 active;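 active = inhibition above a per-campaign cutoff, the mean of all compounds plus 3 SD, cut at about 60% in these data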;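 note: 0% = DMSO-treated cells and 100% = gossypol-treated cells at 36 µM; higher means less SRC3-driven luciferase light from the GAL4 reporter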
NCOA2 inhibitor = inhibition of GAL4-SRC2 driven luciferase reporter, primary screen, SRC2 inhibitor project, cell-based, luminescence | 0.17% of 370,000 active | HEK293 GAL4-SRC2 luciferase reporter | AID 651957, 2012 | Nuclear receptor coactivator 2 (Homo sapiens), Q15596 | inhibition, % at 9 µM;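 active = inhibition above the mean inhibition of all tested compounds plus 3 SD, set per campaign, cut at about 52% in these data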;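 note: 0% = DMSO treated cells and 100% = cells given Gossypol at 36 µM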
NR2F2 inh = NR2F2 transcriptional activity inhibitors, primary screen, cell-based, luciferase reporter, HEK293T, luminescence | AID 686940, 2013 | inhibition, % at 8.6 µM | 0.7% of 370,000 active | HEK293T NGFI-A luciferase reporter;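 active = inhibition above a per-plate cutoff, mean inhibition of test wells between control levels plus 3 SD, cut at about 38% in these data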;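 note: cells cotransfected with COUP-TFII expression vector driving the NGFI-A reporter; 0% = median of COUP-TF2 test wells and 100% = reporter-only cells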
SRC1 inh = SRC1 coactivator transcriptional activity inhibitors, primary screen, cell-based, luminescence. HEK293 GAL4-SRC1 luciferase reporter. AID 588354, 2011. inhibition, % at 3.6 µM. 0.12% of 360,000 active. Nuclear receptor coactivator 1 (Homo sapiens), Q15788;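 active = inhibition above the campaign mean plus 3 SD, with each screening campaign given its own cutoff, cut at about 60% in these data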;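 note: 0% = DMSO treated cells and 100% = gossypol at 36 µM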
GalR3 antag = GalR3 antagonists in HEK293 cells, primary screen, cell-based, fluorescence readout | Galanin receptor type 3 (Homo sapiens), O60755 | HEK293 GalR3-CNG cAMP membrane potential fluorescence; galR3 body fused to GalR1 C-terminus | inhibition, % at 3 µM | 0.44% of 360,000 active;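 active = inhibition above the screen-wide average plus 3 SD, cut at about 13% in these data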;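 note: forskolin and galanin both at EC90 stimulate the cells; cAMP rise reported by CNG channel membrane potential dye signal; 0% = forskolin plus galanin with DMSO and 100% = forskolin alone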
NR5A2 inv ag = LRH-1 (NR5A2) inverse agonists, primary screen, cell-based, luminescence, HEK293T, StAR-luciferase reporter. Nuclear receptor subfamily 5 group A member 2 (Homo sapiens), O00482. LRH-1 transfected, 24 h. inhibition, % at 3.6 µM. 0.13% of 360,000 active. AID 602396, 2012;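 active = inhibition above the mean inhibition of all tested compounds plus 3 SD, cut at about 73% in these data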;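 note: 0% = DMSO wells and 100% = reporter-only cells lacking LRH-1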
VP16 Luc counter = Gal4-VP16 luciferase reporter inhibitors, counter-screen for COUP-TFII antagonist project, cell-based, luminescence, HEK293. 25% of 2,500 active. AID 687007, 2013. inhibition, % at 8.5 µM. shares compounds with NR2F2 inh; in the data active = inhibition above about 13%
NR2F2 inh conf = NR2F2 transcriptional activity inhibitors, confirmation, cell-based, luciferase reporter, HEK293, triplicate; HEK293 NGFI-A luciferase reporter, luminescence; AID 687008, 2013; inhibition, % at 8.5 µM; shares compounds with NR2F2 inh; 45% of 2,500 active;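 active = mean inhibition over three repeats above a set limit taken from the earlier primary screen, cut at about 38% in these data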;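 note: 100% = cells given the luciferase reporter alone without the COUP-TF2 vector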
* hit, by the source's call; nt = no result given.

SMILES	SRC3 inh	NCOA2 inhibitor	NR2F2 inh	SRC1 inh	GalR3 antag	NR5A2 inv ag	VP16 Luc counter	NR2F2 inh conf
CCCCNC(=O)C1(C)CCN1C(=O)c1ccc2c(c1)C(C)(C)CCC2(C)C (stereo not drawn)	3	28	20	1	-6	16	nt	nt
CC[n+]1c(/C=C/c2c[nH]c3ccccc23)ccc2cc(C)ccc21	nt	-10	38*	nt	-10	nt	4	52*
CC(C)CC(=O)/C=C/n1c(=S)oc2ccccc21	-5	-20	-15	-4	-2	-3	nt	nt
C[C@H]1[C@@H](NC(=O)/C=C/c2ccccc2)CC[C@@]23CCCN2C(=O)CCC[C@@H]13	nt	nt	-7	nt	nt	nt	nt	nt
CCn1nc(C)c(CNC(=O)c2cc(COc3ccc(F)cc3Cl)on2)c1C	42	33	41*	27	4	11	9	44*
CC(Oc1cc2oc(=O)c3c(c2cc1Cl)CCC3)C(=O)NCc1ccccn1 (stereo not drawn)	-2	-10	-1	0	2	5	nt	nt
CC[n+]1ccccc1/C=C/c1ccc(N(C)C)cc1	41	19	66*	39	-4	40	1	50*
O=C(Nc1ccc(F)c(Cl)c1)C1Cc2c(-c3ccco3)ccnc2O1 (stereo not drawn)	20	5	41*	8	-4	-4	2	17
Cc1oc(-c2ccc(Cl)cc2)nc1CS(=O)CC(=O)NCCCN1CCCC(C)C1 (stereo not drawn)	6	-9	1	2	-6	2	nt	nt
COc1cccc(CO[C@H]2C=C[C@@H](c3ccccc3)O[C@@H]2CO)c1	nt	-6	-7	nt	nt	nt	nt	nt
COc1ccc(-c2nsc3c(N4CCCCC4C)ncnc23)cc1 (stereo not drawn)	89*	82*	97*	89*	-4	86*	88*	104*
C[n+]1c2n(c3ccccc31)N=C(c1ccc(Br)cc1)CS2	44	-9	48*	25	-4	11	20*	51*
Nc1nonc1C(=O)NCCNCc1cc(Br)ccc1OCc1ccccc1F	15	17	66*	3	-2	12	19*	26
C[C@H](Cc1ccccc1)Nc1ncnc2c1ncn2[C@@H]1O[C@H](CO)[C@@H](O)[C@H]1O	-39	-36	-73	-52	nt	13	nt	nt
N#CCc1ccc(OC[C@@H](O)CN2CCC(C(O)(c3ccccc3)c3ccccc3)CC2)cc1	nt	-4	0	nt	nt	nt	nt	nt
O=C(Nc1ccc(Br)cc1)c1ccc(F)c(S(=O)(=O)NCc2cccs2)c1	20	14	72*	11	109*	35	-2	56*
CCOc1cc(C(=S)N2CCOCC2)ccc1OS(=O)(=O)c1ccc(NC(C)=O)cc1	32	24	48*	18	2	28	-5	9
CCOC(=O)CC[C@H]1CC[C@]2(CCCN(C(=O)c3ccc4ccccc4n3)C2)O1	nt	-20	-22	nt	nt	nt	nt	nt
CC1CCCN(c2ncnc3c2cnn3-c2ccc(Cl)cc2)C1 (stereo not drawn)	88*	83*	100*	87*	2	92*	90*	105*
N#Cc1c(F)cccc1NCc1cccnc1	-10	-12	-11	-24	-10	0	nt	nt
Cc1cccc(-n2ncc3c(NCc4cccnc4)ncnc32)c1	-109	-58	-27	-72	0	-125	nt	nt
CCCCCCCCN1C(=O)[C@@H](CC(=O)NCc2cccc3ccccc23)C[C@@]2(C(=O)OC)C1=C[C@H](C(C)(C)C)O[C@@H]2C	nt	-18	2	nt	-7	nt	nt	nt
COc1cc(NC(=O)CSc2nc(C)cc(=O)[nH]2)cc(OC)c1	nt	-18	2	nt	nt	nt	nt	nt
O=C(NC1CCCCN(Cc2cccc(Cl)c2)C1=O)c1ccc(F)cc1 (stereo not drawn)	nt	-20	-6	nt	nt	nt	nt	nt
CCCCCN1CCCCC(NC(=O)c2cccc(F)c2)C1=O (stereo not drawn)	nt	-7	-5	nt	nt	nt	nt	nt
SMILES	SRC3 inh	NCOA2 inhibitor	NR2F2 inh	SRC1 inh	GalR3 antag	NR5A2 inv ag	VP16 Luc counter	NR2F2 inh conf
CC[C@@H](CCCCCC#N)CCC(=O)N(c1ccccc1)c1ccccc1	nt	2	31	nt	nt	nt	nt	nt
O=C(NCCc1ccc(F)cc1)c1ccc(Cl)c(S(=O)(=O)N2CCOCC2)c1	15	21	40*	11	-5	3	-10	8
CC(C)(C)CN1C(N)=NC[C@@H]1c1ccccc1	-6	-22	-6	3	-1	1	nt	nt
Cc1nnc(SCc2nnc(-c3cccs3)o2)n1Cc1ccccc1	18	-3	19	-16	-4	4	nt	nt
C[C@@H]1C=CCCO[C@]12C(=O)N(CC1CC1)c1cccc(Br)c12	nt	12	-7	nt	-8	nt	nt	nt
COc1cc(CC(=O)OCC(=O)Nc2sccc2C(N)=O)cc(OC)c1OC	8	22	43*	5	-9	9	-14	3
O=C(C1CCCN(S(=O)(=O)c2ccccc2)C1)N1CCCc2ccccc21 (stereo not drawn)	-12	13	37*	5	-1	17	-10	8
CC(=O)c1c(C(C)=O)c(C)n(Cc2ccc(Cl)cc2)c1C	17	11	43*	9	-3	22	6	18
Cc1noc(C)c1NC(=O)N(C)C[C@H]1OCc2cn(nn2)CCCC(=O)N([C@H](C)CO)C[C@@H]1C	nt	-14	-4	nt	-6	nt	nt	nt
OC1(Cc2ccccc2)CCN(c2ncnc3sccc23)CC1	nt	nt	71*	nt	nt	nt	-1	62*
COCCn1c(C)cc(C2=NNC(=NC3CC3)SC2)c1C	91*	86*	94*	89*	-6	87*	89*	109*
CCOc1ccc(-c2nc(CSCC(=O)NC3CCN(Cc4ccccc4)CC3)c(C)o2)cc1	1	41	37	-6	-6	23	nt	nt
Cc1ccc(NC(=O)O/N=C/c2c(C)nn(C(C)(C)C)c2C)cc1Cl	92*	95*	100*	91*	-3	88*	93*	110*
